Test systems include DU-145 prostate; K-562 leukemia; MALME-3M melanoma; MDA-MB-231 breast; RXF 393 renal; SF-268 CNS; SF-295 CNS; SF-539 CNS; UACC-257 melanoma; M14 melanoma; HCT-15 colon; HT29 colon; SNB-75 CNS; SNB-19 CNS; U251 CNS; PC-3 prostate; SK-MEL-5 melanoma; UACC-62 melanoma; LOX IMVI melanoma; SK-MEL-28 melanoma.
Common to all, as to assay: NCI-60 one-dose screen, 48 h (100 = growth as untreated, 0 = no growth, -100 = all killed)
Common to all, as to details: 10 µM unless noted

Experimental findings from PubChem BioAssay (NCI) are described below.

SMILES strings stand for the structures. This is part of a sample that, as a whole, favours compounds with a hit. Of some 83,000 tested, about 20% had one in any assay.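 48-hour exposure, single concentration, 96-well plates; percent growth endpoint where 0 means no net growth. Active: below 10.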 Values without a mark were called inactive. Activity calls are given as the source filed them.

`O=C(/C=C/c1cccc(C(F)(F)F)c1)Nc1cccc(C(F)(F)F)c1`: the growth was 30.1% with DU-145 prostate; 23.2% in the assay on K-562 leukemia; 84.7% with MALME-3M melanoma; 108% in the assay with MDA-MB-231 breast; 88.7% in the assay with RXF 393 renal; 70.7% in the assay with SF-268 CNS. For the same compound, the growth with SF-295 CNS was 10.5%; in the assay on SF-539 CNS it was 97.1%; in the assay on UACC-257 melanoma it was 87.5%; in the assay on M14 melanoma it was 56.8%; in the assay with HCT-15 colon it was 14.9%; in the assay with HT29 colon, 51.5%. Besides, the growth in the assay with SNB-75 CNS is 97.5%; with SNB-19 CNS it was 81.9%; in the assay with U251 CNS it was 26.9%; in the assay with PC-3 prostate it was 18.9%; with SK-MEL-5 melanoma it was 89.1%; in the assay with UACC-62 melanoma it was 84.5%. In addition, the growth in the assay on LOX IMVI melanoma was 28.4%; with SK-MEL-28 melanoma it was 65.4%.

Consider `CNC(=O)c1cc(N2CCc3cc(NC(=O)Nc4ccc(N5CCN(C)CC5)c(C(F)(F)F)c4)ccc32)ccn1`, for which the growth with DU-145 prostate is 84.6%; in the assay on K-562 leukemia, 0.938% (active); in the assay with MALME-3M melanoma, 67.8%; with MDA-MB-231 breast it was 74.3%; with RXF 393 renal, -16% (active); in the assay with SF-268 CNS, 80.4%. The growth in the assay with SF-295 CNS is -49.8% (active); in the assay on SF-539 CNS, 16.8%; with UACC-257 melanoma it was 104%; with M14 melanoma, 61.6%; in the assay with HCT-15 colon, 29.1%; with HT29 colon it was 21.8%. Besides, the growth in the assay with SNB-75 CNS is 75.1%; in the assay on SNB-19 CNS, 81.5%; with U251 CNS, 52.7%; in the assay with PC-3 prostate, 59.7%; in the assay with SK-MEL-5 melanoma, 85.8%; in the assay with UACC-62 melanoma, 104%. For the same compound, the growth with LOX IMVI melanoma was -77.5% (active); in the assay with SK-MEL-28 melanoma, 7.33% (active).

For the compound `COc1ccccc1Cn1cc(C#N)c(N)c1C(=O)c1ccc(Br)cc1`, the growth is 104% in the assay with DU-145 prostate; 83.2% in the assay with K-562 leukemia; 96% in the assay with MALME-3M melanoma; 88.7% with MDA-MB-231 breast; 92.1% in the assay on RXF 393 renal; 96.2% with SF-268 CNS. The growth in the assay on SF-295 CNS was 93%; with SF-539 CNS, 99.8%; in the assay on UACC-257 melanoma, 100%; with M14 melanoma, 98.5%; with HCT-15 colon, 86.6%; with HT29 colon it was 107%. Moreover, the growth in the assay on SNB-75 CNS was 81.1%; with SNB-19 CNS, 84.9%; in the assay with U251 CNS it was 102%; in the assay on PC-3 prostate it was 96.8%; with SK-MEL-5 melanoma it was 96.7%; in the assay with UACC-62 melanoma, 69.7%. In addition, the growth was 94.6% in the assay with LOX IMVI melanoma and 100% with SK-MEL-28 melanoma.

Consider `FC(F)(F)c1cc(Br)cc(-c2cc(-c3ccc4c(c3)OCCO4)[nH]n2)c1`, for which the growth in the assay with DU-145 prostate is 23.8%; in the assay on K-562 leukemia it was 14.6%; in the assay on MALME-3M melanoma it was 48.4%; in the assay on MDA-MB-231 breast it was 1.68% (active); with RXF 393 renal, 31.6%; in the assay with SF-268 CNS it was 41.7%. Also, the growth with SF-295 CNS was 12.3%; in the assay on SF-539 CNS it was -5.31% (active); with UACC-257 melanoma, 80.4%; in the assay on M14 melanoma, 20.1%; in the assay on HCT-15 colon, 15.7%; in the assay on HT29 colon, 6.74% (active). In addition, the growth in the assay on SNB-75 CNS was 5.38% (active); in the assay on SNB-19 CNS, 34.3%; in the assay with U251 CNS, 23.1%; with PC-3 prostate, 37%; with SK-MEL-5 melanoma it was 17.9%; with UACC-62 melanoma, 40.2%. The growth is 19% in the assay with LOX IMVI melanoma and 68.3% in the assay on SK-MEL-28 melanoma.

`Cn1c2nc3ccccc3c-2cc2ccccc21`: the growth with DU-145 prostate is 30.9%; with K-562 leukemia, 21.1%; in the assay on MALME-3M melanoma it was 36.6%; in the assay on MDA-MB-231 breast, 36.1%; with RXF 393 renal, 43.3%; in the assay with SF-268 CNS it was 57.3%. Besides, the growth in the assay with SF-295 CNS was 39.6%; in the assay on SF-539 CNS it was 39.1%; in the assay on UACC-257 melanoma, 49.2%; with M14 melanoma, 48.3%; with HCT-15 colon it was 25%; in the assay on HT29 colon, 30.2%. Further, the growth in the assay with SNB-75 CNS was 82.3%; in the assay with SNB-19 CNS it was 45.5%; with U251 CNS it was 41.7%; with PC-3 prostate it was 46.2%; with SK-MEL-5 melanoma, 31.2%; with UACC-62 melanoma, 46.2%. The growth is 18.9% in the assay on LOX IMVI melanoma and 76.1% in the assay on SK-MEL-28 melanoma.

Turning to `Cn1cc(-c2cc3ncnc(Nc4ccc(NC(=O)Nc5cc(C(C)(C)C)on5)cc4)c3s2)cn1`, the growth with DU-145 prostate was 47.8%; with K-562 leukemia, 8.65% (active); in the assay with MALME-3M melanoma it was 17.3%; with MDA-MB-231 breast, 28%; with RXF 393 renal, -5.22% (active); in the assay on SF-268 CNS, 45.5%. In addition, the growth was -37.8% (active) in the assay with SF-295 CNS; -47.8% (active) in the assay on SF-539 CNS; 25.3% in the assay with UACC-257 melanoma; 11.6% with M14 melanoma; 27.9% with HCT-15 colon; 16.7% in the assay with HT29 colon. In addition, the growth in the assay on SNB-75 CNS is 6.15% (active); in the assay with SNB-19 CNS, 56.4%; in the assay on U251 CNS, 37.9%; in the assay on PC-3 prostate, 28.5%; with SK-MEL-5 melanoma it was 20.8%; in the assay with UACC-62 melanoma it was 22.2%. In addition, the values for the growth with LOX IMVI melanoma and in the assay with SK-MEL-28 melanoma were 6.08% (active) and 15%, respectively.

On to `COc1cc(OC)cc(-c2cc(-c3c[nH]c4ccccc34)nc(-c3c[nH]c4ccccc34)c2C#N)c1`, for which the growth with DU-145 prostate was 101%; in the assay on K-562 leukemia, 93.2%; in the assay with MALME-3M melanoma, 108%; in the assay with MDA-MB-231 breast, 101%; in the assay with RXF 393 renal, 108%; in the assay with SF-268 CNS, 100%. In addition, the growth with SF-295 CNS was 101%; in the assay on SF-539 CNS, 94.2%; with UACC-257 melanoma, 112%; in the assay on M14 melanoma, 95%; with HCT-15 colon, 102%; with HT29 colon it was 108%. The growth in the assay on SNB-75 CNS is 87.6%; in the assay with SNB-19 CNS, 96.6%; in the assay with U251 CNS, 100%; in the assay on PC-3 prostate, 93.6%; with SK-MEL-5 melanoma, 98.5%; in the assay on UACC-62 melanoma, 93.6%. For the same compound, the results for the growth in the assay with LOX IMVI melanoma and in the assay with SK-MEL-28 melanoma were 82.7% and 101%, respectively.
